# This excerpt belongs to a sample that is enriched for hits.
# GRP78 ERSR act – induces the endoplasmic reticulum stress response in human glioma cells; U87-MG GRP78 promoter luciferase reporter, 16 h; actives 0.02% (n = 420,000); Potency, µM, usual class: activators; note: series mostly up to about 76 µM; nearly all actives have a fitted effect of over 35% in size
#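 ERSR induction read as luciferase luminescence (Bright-Glo, 10 min at room temperature) in stably transfected human U87-MG glioma cells exposed to compounds for 16 h, using GRP78 as sensor.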
# 12-LOX inh – inhibitors of human 12S-lipoxygenase ALOX12; actives 1.1% (n = 580,000); Potency, µM (series often up to 108 µM), actives largely listed as inhibitors; purified 12hLO, xylenol orange hydroperoxide absorbance
# Target sequence (P18054 whole entry, looked up): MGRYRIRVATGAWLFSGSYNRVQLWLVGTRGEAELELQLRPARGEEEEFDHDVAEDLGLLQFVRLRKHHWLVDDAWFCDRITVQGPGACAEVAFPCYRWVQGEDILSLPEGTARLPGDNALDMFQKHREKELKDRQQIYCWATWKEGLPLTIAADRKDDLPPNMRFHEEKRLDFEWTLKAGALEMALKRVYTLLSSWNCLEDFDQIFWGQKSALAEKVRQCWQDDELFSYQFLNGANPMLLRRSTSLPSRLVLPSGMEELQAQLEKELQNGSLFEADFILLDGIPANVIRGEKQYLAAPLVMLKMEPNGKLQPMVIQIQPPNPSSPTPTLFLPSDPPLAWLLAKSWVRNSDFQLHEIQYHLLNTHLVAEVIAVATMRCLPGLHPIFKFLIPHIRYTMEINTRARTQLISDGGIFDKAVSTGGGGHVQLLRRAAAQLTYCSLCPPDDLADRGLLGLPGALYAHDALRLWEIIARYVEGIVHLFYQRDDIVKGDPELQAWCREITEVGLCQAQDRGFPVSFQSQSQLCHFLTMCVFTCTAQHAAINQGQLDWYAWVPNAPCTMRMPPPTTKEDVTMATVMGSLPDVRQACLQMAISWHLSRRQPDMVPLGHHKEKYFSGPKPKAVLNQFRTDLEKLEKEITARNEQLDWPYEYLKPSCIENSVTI
#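 Hydroperoxide product was detected by ferrous iron/xylenol orange as the 573 to 405 nm absorbance ratio. Arachidonic acid at 40 uM (final) was turned over for 30 min at room temperature by 150 nM human 12hLO, pH 7.0 Hepes buffer, after 15 min compound preincubation.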
# G9a block – G9a (human) methyltransferase inhibition. AID 504332. actives 8.8% (n = 350,000). G9a H3K9 monomethylation, AlphaScreen, 2 h. Potency, µM (doses to about 102 µM), most hits filed as inhibitors. Q96KQ7; note: nearly all actives have a fitted effect of over 75% in size
#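 Readings reflect AlphaScreen signal from monomethyl-H3K9 antibody detection. HMT at 20 nM; substrate b-H3K9 500 nM; cofactor SAM 20 uM; 2 h RT reaction; compounds tested as titrations in qHTS with 15 min preincubation.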
# Sfp PPTase inh – Sfp phosphopantetheinyl transferase inhibition; AID 1490; actives 3.5% (n = 310,000); Q9F4F7; Potency, µM, most hits filed as inhibitors; Biochemical Sfp PPTase activity, qHTS;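 note: the enzyme is Sfp with the accession as filed and its product quenches rhodamine fluorescence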
#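 Fluorescence-quenching assay with 15 nM Sfp, 5 uM rhodamine-CoA and 12.5 uM BHQ-2-labelled ybbR peptide in pH 7.6 Hepes/MgCl2 buffer. Enzyme was pre-incubated with compound for 15 min at room temperature. Rate was taken from the 30-min fluorescence change (525/598 nm).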
# VDR inhibitor – blocks the human vitamin D receptor | VDR-SRC2-3 peptide fluorescence polarization, 2 h | Potency, µM, most hits filed as inhibitors | actives 0.93% (n = 400,000)
#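 Fluorescence polarization assay measuring small-molecule disruption of VDR binding to the coregulator peptide SRC2-3. Compounds were pin-transferred (23 nl) into the reagent mix and incubated 2 h at room temperature before reading.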
# Numbers stand for hits; i = inactive; ? = inconclusive; nt = not tested or not shown; [ ] = another dose, or the depositor's remark. Calls come from the whole dose curve; as a rule, active = well fitted curve in the direction sought with a large enough effect; inconclusive = small, poorly fitted or top-dose-only effect, or another doubt; inactive = no such curve, though single readings can be large; an effect the other way counts as inactive or inconclusive.
SMILES,GRP78 ERSR act,12-LOX inh,G9a block,Sfp PPTase inh,VDR inhibitor
Cc1c(C(=O)N2CCOC(C)C2)cnn1-c1ccccc1F (stereo not drawn),nt,i,nt,nt,nt
O=C(Nc1ccc(C(F)(F)F)cc1)c1ccc2ncsc2c1,i,?,?,79µM,?
COc1ccc(CCC(C)NC(=O)C2(C#N)CCCC2)cc1 (stereo not drawn),nt,i,nt,nt,nt
CCc1ccc(NC(=O)CC2C(=O)N(c3ccc(C)cc3)C(=O)N2C2CCCC2)cc1 (stereo not drawn),i,i,i,nt,i
C#CCN(C(=O)c1ccc(-c2cnco2)cc1)C1CCCCC1,nt,i,nt,nt,nt
Cc1c(Br)c(O)c(Br)c2sc(=O)oc12,i,i,3.55µM,2.82µM,?
CCOC1CCN(C(=O)c2ccccc2-c2ncc(-c3ccc(C)cc3)o2)CC1,nt,i,nt,nt,nt
C[C@@H]1O[C@@H](Oc2c(-c3ccc(O)c(O)c3)oc3cc(O)cc(O)c3c2=O)[C@H](O)[C@H](O)[C@H]1O,i,?,nt,nt,i
Cn1cccc1C(=O)NCc1ccc(Cl)cc1,i,i,45µM,i,i
Fc1cccc(NC(=S)Nc2cccnc2)c1,i,i,?,35.5µM,i
O=C(O)c1cc(NC(=O)c2cccc(N3C(=O)c4ccccc4C3=O)c2)cc(C(=O)O)c1,i,i,nt,i,i
Cc1ccc2nc(NNC(=O)c3ccc(S(=O)(=O)N4CCc5ccccc5C4)cc3)sc2c1,i,?,i,i,i
CC(/C=C\c1ccccc1)=C/C(=O)O,i,i,i,i,i
O=C(CSc1nnnn1C1CCCCC1)Nc1ccccc1F,i,i,nt,i,i
CCC(c1nnnn1Cc1ccco1)N(Cc1cc2cc(C)cc(C)c2[nH]c1=O)CC1CCCO1 (stereo not drawn),i,?,?,22.4µM,i
CC(O)CNc1nc2c(c(=O)n(C)c(=O)n2C)n1Cc1ccccc1 (stereo not drawn),nt,i,nt,nt,nt
Cc1cccc2nc(CSc3nnc(N)s3)cn12,i,i,32µM,i,i
Cc1cc2c(cc1C)NC(CC(=O)NCc1ccccc1)C(=O)N2 (stereo not drawn),i,i,3.2µM,i,i
COc1cc(SC)ccc1C(=O)Oc1ccc(C(C)=O)cc1,nt,i,nt,nt,nt
CCOc1ccc(C(=O)OCC(=O)NCc2ccco2)cc1OCC,i,i,50.1µM,i,i
Cc1ccc2[nH]c(=O)c(CN(Cc3nnnn3C3CCCC3)C3CCCCC3)cc2c1,i,?,i,i,i
Cc1cc(C(=O)COC(=O)C2=COCCO2)c(C)n1-c1cccc(F)c1,i,i,56.2µM,nt,i
COc1ccc(CNC(=O)C2=C(C)C(=O)OC23CCCCC3)cc1,i,i,11µM,nt,i
COc1ccc(-c2nc3ccccc3c(=O)n2NC(=S)N(C)C)cc1,i,35µM,7.1µM,18µM,35µM
COc1ccccc1CNc1ccnc(-c2ccc3c(c2)OCO3)n1,i,?,nt,50µM,?
SMILES,GRP78 ERSR act,12-LOX inh,G9a block,Sfp PPTase inh,VDR inhibitor
O=C(NC1CCCCC1)c1cc(Sc2ccc(Cl)cc2)nc2ccccc12,nt,i,nt,nt,nt
CC(=O)c1cccc(NC(=O)O[C@@H]2CO[C@H]3[C@@H]2OC[C@@H]3NC(=S)Nc2cccc3ccccc23)c1,nt,i,nt,nt,nt
O=c1c2c(-c3ccccc3)csc2nc2n1CCC2,i,i,i[12.7 µM],31.6µM,i
Cn1c(C(C#N)C2=C(Cl)C(=O)N(c3ccccc3)C2=O)nc2ccccc21 (stereo not drawn),nt,nt,14µM,?,nt
N#CCCSc1ccccc1NC(=O)c1cc(=O)c2ccccc2o1,i,?,20µM,22µM,i
O=C1NCCN1Cc1ccccc1F,i,i,44.7µM,i,i
CCOC(=O)C(=O)N/N=C/c1ccco1,i,?,nt,i,i
COc1cccc2cc(-c3nc(-c4ccccc4)cs3)c(=O)oc12,nt,i,nt,nt,nt
Cc1ccccc1C(=O)N1CCC(C(=O)NC2CCCC2)CC1,i,i,i,i,i
CCc1ccc(C(=O)CSc2nnc(-c3ccc(Cl)cc3)n2CCOC)cc1,nt,i,nt,nt,nt
Cc1sc(NC(=O)/C=C/C(=O)O)c(C(N)=O)c1-c1ccc(C(C)(C)C)cc1,i,?,?,i,79.4µM
CCCCOc1ccc(NC(=O)CCSc2nccn2C)cc1,i,?,11.2µM,i,i
Nc1ccccc1O,i,nt,i[0.501 µM],nt,i
Cc1nc(CNC(=O)NCC(C)N2CCCCC2C)cs1 (stereo not drawn),nt,i,nt,nt,nt
N#C/C(=C\c1ccc(N2CCOCC2)cc1)c1ccccc1,i,i,i,i,i
CCCNC(=O)c1ccc2snnc2c1,i,i,i,i,i
Cc1ccccc1Nc1nc(N)nc(COC(=O)/C=C/c2ccco2)n1,i,i,50µM,i,i
O=C(O)c1ccccc1C(=O)c1ccc(Sc2ccc(Cl)cc2)c([N+](=O)[O-])c1,i,i,nt,i,i
COC(=O)CSC1=C(C#N)C(c2ccccc2)CC(=O)N1 (stereo not drawn),i,i,i[12.7 µM],?,i
CC1=C(C#N)c2nc(N)c(C#N)c(C)c2/C1=C\c1ccc(-c2ccccc2C(=O)O)o1,i,?,7.9µM,?,i
COc1cc2c(cc1OC)C1(Nc3c-2c(Cc2ccccc2)nn3-c2ccccc2)C(=O)Nc2ccccc21 (stereo not drawn),i,?,40µM,i,i
CSc1nc(N(C)CCO)c2sc3nc(-c4ccco4)c4c(c3c2n1)CCC4,i,nt,i[0.0925 µM],79µM,?
COc1ccc(N2CCN(C(=O)c3ccc(S(=O)(=O)N4CCCC4)cc3)CC2)cc1,i,i,79.4µM,i,i
Cc1ccc(C)c(/C=N/Nc2nc3ccccc3c(=O)n2O)c1,i,i,28µM,25µM,i
CCCS(=O)(=O)NCc1nnnn1-c1ccccc1,nt,i,nt,nt,nt
SMILES,GRP78 ERSR act,12-LOX inh,G9a block,Sfp PPTase inh,VDR inhibitor
COc1ccc(/C=C/CN2CCC(n3nccc3NC(=O)C3CC3)CC2)cc1,i,25µM,i,i,i
Cc1ccc(N2CCN(c3ncncc3-c3nc(-c4ccccc4)no3)CC2)cc1,nt,i,nt,nt,nt
CCCC1(CCC)NC(=O)N(Cc2nc3ccccc3nc2C)C1=O,nt,i,nt,nt,nt
O=C(N/N=C/c1ccccn1)C1CC1,i,i,3.5µM,79µM,i
CN1CC(=O)N(c2ccc(Cl)cc2)Cc2c(NCc3ccc(F)cc3)ncnc21,nt,i,nt,nt,nt
O=C(NC[C@H]1O[C@@H]2C[C@@H](CC(=O)N3CCOCC3)O[C@@H]2[C@@H]1O)NC1CCCCC1,nt,i,nt,nt,nt
N#CCN(CC#N)C(=O)Cc1cccs1,nt,31.6µM,nt,nt,nt
O=c1c2ccccc2cnn1Cc1coc(-c2ccccc2)n1,nt,i,nt,nt,nt

# Screening data: PubChem BioAssay, National Center for Advancing Translational Sciences (NCATS)
